Bioassay records deposited in PubChem BioAssay by several laboratories.
VLA-4 inh: inhibition in a human VLA-4 binding assay; inhibition, % (about 7 µM as worked out from the volumes in the protocol); VLA-4 expressing cells, ligand binding flow cytometry; P13612; 0.2% of 330,000 active; AID 2557; in the data active = inhibition above about 50%
GRK2 aptamer HTS: blocks RNA aptamer binding to human GRK2; 0.59% of 330,000 active; inhibition of aptamer binding, % at 10 µM; bead flow cytometry, FAM-aptamer displacement from GRK2; P25098; AID 488847;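 active = inhibition of aptamer binding above 40%, roughly 3 SD of noise, on plates passing a quality check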;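 also: median bead fluorescence of bound FAM aptamer so fluorescent compounds give negative values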
NTR1 agonist: agonists of human neurotensin receptor NTR1 | P30989 | NTR1-U2OS beta-arrestin-GFP spot imaging, agonist mode | activation, % at 20 µM | 0.17% of 330,000 active;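 active = activation at or above 40% of the spot to cytoplasm intensity ratio, with at least 20 cells analyzed; inconclusive = wells under 20 cells, flagged as cytotoxic or low count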;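 also: 0% = DMSO without peptide and 100% = 100 nM NTR1 peptide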
Target sequence (P30989 whole entry, looked up): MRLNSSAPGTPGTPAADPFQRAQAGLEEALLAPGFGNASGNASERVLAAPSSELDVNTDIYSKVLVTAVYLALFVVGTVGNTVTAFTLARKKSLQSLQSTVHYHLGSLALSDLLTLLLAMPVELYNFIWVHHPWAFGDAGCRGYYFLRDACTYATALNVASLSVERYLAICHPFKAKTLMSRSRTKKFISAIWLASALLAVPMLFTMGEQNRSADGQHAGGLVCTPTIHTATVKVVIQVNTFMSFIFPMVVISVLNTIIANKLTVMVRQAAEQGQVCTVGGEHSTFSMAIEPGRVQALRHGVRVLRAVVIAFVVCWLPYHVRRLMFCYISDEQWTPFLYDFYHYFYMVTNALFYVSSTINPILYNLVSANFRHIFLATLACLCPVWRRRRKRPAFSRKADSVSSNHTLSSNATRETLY
A1 inh: inhibitors of the anti-apoptotic protein A1, read as caspase activation; MEF A1-2A-BIM cells, Caspase-Glo 3/7 luminescence, 3 h; percent of clofoctol response, vehicle zero; caspase activation, % (test concentration not listed); 0.066% of 330,000 active; AID 2462;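 active = over half of replicate activation scores above 10%, or exactly half above 10 with the replicate mean above 10; inconclusive = replicate mean below 10 yet half the replicates above 10; inactive = over half of replicates below 10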
B2AR ag: agonists of human beta-2 adrenergic receptor inducing internalization. P07550. Am2.2-beta2AR cells, FAP receptor internalization, flow cytometry. response, % (no concentration beside the values). 0.43% of 340,000 active. AID 504454;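 active = response above a set limit, near 3 SD of response in nonfluorescent compounds, cut at about 42% in these data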
Beta2AR ag CP1: activates human beta-2 adrenergic receptor; shares compounds with B2AR ag; Am2.2-beta2AR cells, FAP surface receptor, flow cytometry; stronger effect = lower value; percent response (surface receptor), % at 10 µM; 25% of 1,100 active; AID 540358;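 active = surface receptor percent response at or below 58%, roughly 3 SD from nonfluorescent compounds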
B2AR FAP counter: fluorescence artifact in beta-2AR agonist FAP counterscreen; 1,100 tested, under 10 active; calls only at 10 µM; shares compounds with B2AR ag; AID 588765; Am2.2 cells, FAP fluorogen flow cytometry; stronger effect = lower value;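 active = percent response below a set limit in fluorescence channel 1 and below 50% in channel 8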
The depositor's hits bear a star; i = inactive; ? = inconclusive; · = no result shown. Rows were chosen to be rich in hits. Some 1.3% of all compounds tested hit in one or more screens of this group.

SMILES | VLA-4 inh | GRK2 aptamer HTS | NTR1 agonist | A1 inh | B2AR ag | Beta2AR ag CP1 | B2AR FAP counter
CN(CCCN1CCCCC1)C(=O)c1cc(COc2ccc(F)cc2F)on1 | 19 | 1 | 0 | 1 | -11 | · | ·
CC(C)[C@H]1C(=O)Nc2ccccc2N1C(=O)N[C@@H](Cc1ccccc1)C(=O)N[C@@H](C(=O)O)c1ccccc1 | 9 | 0 | 0 | -1 | 4 | · | ·
COc1ccc(CNCCC(c2ccc(OC(C)C)cc2)c2ccccc2OC)cc1OC (stereo unspecified) | 2 | 0 | 20 | 0 | 12 | 105 | i
Cn1c(CSCc2ccc(F)cc2)nnc1SCC(=O)Nc1nccs1 | 28 | 2 | -1 | 0 | 1 | · | ·
COc1ccccc1C(CCNCc1ccc(N(C)C)cc1)c1ccc(OC(C)C)cc1 (stereo unspecified) | 2 | 0 | 39 | 0 | 65* | 62 | i
Cc1ccc(S(=O)(=O)N2CCCC(C(=O)N3CCN(c4ccccc4)CC3)C2)cc1 (stereo unspecified) | 0 | 0 | 1 | 0 | -3 | · | ·
COc1ccc(CN(C)C(=O)c2ccc(NC(=O)CC3SC(N4CCCC4)=NC3=O)cc2)c(OC)c1OC (stereo unspecified) | 4 | 0 | -1 | 0 | -10 | · | ·
CCOc1cc(-c2c(C)c(CC)nc(N)c2C#N)ccc1O | 6 | 0 | 3 | 0 | 69* | 103 | i
CC(C)(C)C(=O)Cn1c(=N)n(Cc2ccccc2)c2ccccc21 | 5 | 0 | 7 | 1 | -2 | · | ·
COc1ccc(C(CNS(=O)(=O)c2ccc(F)cc2)N2CCN(C)CC2)cc1 (stereo unspecified) | 6 | 0 | 0 | 0 | 2 | · | ·
CCOC(=O)c1ccc(NC(=O)Cc2coc3cc4c(cc23)CCC4)cc1 | 4 | 0 | 9 | 0 | 69* | 45* | i
CC(C)=CCC(C)(C)C1OCCN1C(=O)c1ccccc1 (stereo unspecified) | -3 | 1 | 1 | 0 | 62* | 22* | i
COc1ccccc1-c1cc(C(F)(F)F)nc(S(=O)(=O)CCCC(=O)N2CCOCC2)n1 | -8 | 6 | 10 | 6.1* | 47* | 92 | i
Nc1ncnc2c1ncn2[C@@H]1O[C@H](CNC(=O)[C@@H](N)C2CCCCC2)[C@@H](O)[C@H]1O | · | 2 | 3 | · | -3 | · | ·
Cc1cc(N2CCN(c3ccc([N+](=O)[O-])c4cccnc34)CC2)c2ccccc2n1 | -19 | 31 | 35 | 0 | 95* | 80 | i
O=C(Nc1ccc(N2CCCC2)cc1)c1cc(Cl)ccc1Cl | 19 | 0 | 7 | 1 | 73* | 97 | i
CCC(=O)N1COC[C@@H]1Cc1ccccc1 | -1 | 2 | -1 | 0 | -1 | 107 | i
Cc1ccc(C(=O)OCC(=O)Nc2ccc3c(c2)OCCO3)cc1C | · | · | 1 | · | -4 | · | ·
COc1ccc(-c2nnc(COc3ccc(Br)cc3C)o2)cc1 | 3 | 0 | 3 | -1 | -4 | 107 | i
COCC(=O)N1CCC(Oc2ccc(C(=O)NCc3cnc(C)cn3)cc2)CC1 | 10 | 1 | 2 | 0 | -1 | · | ·
COCCOC(=O)C1=C(C)NC(=O)NC1c1cn(-c2ccccc2)nc1-c1cccs1 (stereo unspecified) | 0 | 3 | 1 | 0 | -10 | · | ·
CN(C)C(CNC(=O)c1ccc(NC(=O)CC#N)cc1)c1ccccc1 (stereo unspecified) | 9 | 0 | 0 | 1 | 47* | 97 | i
CC(=O)c1cccc(NC(=O)COC(=O)c2ccc(S(C)(=O)=O)c([N+](=O)[O-])c2)c1 | 31 | 0 | 10 | 0 | 68* | 99 | i
O=C(O)c1ccc(S(=O)(=O)N2CCCc3ccccc32)cc1 | 1 | 0 | -1 | 1 | 3 | · | ·
O=C(CC1NC(=O)NC1=O)Nc1ccc(Cl)cc1 (stereo unspecified) | -68 | 3 | 8 | 0 | 3 | · | ·
Cc1ccc(S(=O)(=O)c2ccc([N+](=O)[O-])o2)cc1 | · | · | · | · | 86* | 16* | i
CCSc1nc2ccccc2n1C(=O)c1ccc(S(=O)(=O)N2CCCCCC2)cc1 | -6 | 0 | -2 | 0 | 53* | 57* | i
Cc1ccc(S(=O)(=O)N2CCN(C(=O)NCc3ccc(C(=O)O)cc3)CC2)cc1 | 10 | 1 | -1 | 1 | -6 | · | ·
N/C(=N\OC(=O)C1CCCCC1)c1ccncc1 | 15 | 1 | 0 | 1 | -3 | · | ·
